Experimental data taken from PubChem BioAssay (Tox21).
Results filed as inconclusive are left out. Activity calls are given as the source filed them. Unless noted, the call rests on the fitted dose curve.

Assays:
[1] = biological target: Estrogen receptor beta (Homo sapiens) (UniProt Q92731); experiment: qHTS assay to identify small molecule agonists of the estrogen receptor beta (ER-beta) signaling pathway (AID 1259377; active means well fitted activation curve with a large enough effect in the signal ratio in the repeat runs, not every such curve was filed as active; the % refers to the signal ratio)
In short: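 Beta-lactamase reporter readout: fluorescence of LiveBLAzer B/G FRET substrate after 2 h at room temperature, following 16 h compound treatment of ER-beta-UAS-bla HEK293T cells at 37C in 2% charcoal-stripped FBS medium.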

[2] = biological target: Estrogen receptor beta (Homo sapiens) (UniProt Q92731); experiment: qHTS assay to identify small molecule antagonists of the estrogen receptor beta (ER-beta) signaling pathway (AID 1259378; active means well fitted inhibition curve with a large enough effect in the signal ratio in the repeat runs, not every such curve was filed as active; the % refers to the signal ratio; further: potency means the concentration at half of the fitted maximal effect)
In short: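 Antagonist mode: compounds added to beta-lactamase reporter HEK293T ER-beta-UAS cells stimulated with E2 (1nM final), 16 hr at 37C. LiveBLAzer B/G FRET substrate, 2 hours room temperature, fluorescence read-out.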

[3] = qHTS assay to identify small molecule agonists of the androgen receptor (AR) signaling pathway in the presence of an antagonist - cell viability counter screen (AID 1259379; active means well fitted curve in the direction sought with a large enough effect in the repeat runs; an effect the other way counts as inactive or inconclusive; further: nearly all actives have a fitted effect of over 25% in size; further: potency means the concentration at half of the fitted maximal effect)
In short: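 MDA-kb2 human breast carcinoma cells (stable MMTV-luciferase, AR/GR responsive) were seeded 3,000 cells/well, pre-incubated 5 hr at 37C without CO2, then given 3.0uM nilutamide and compounds at 15 concentrations for 16 hr. Viability was read by CellTiter-Fluor fluorescence.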

[4] = qHTS assay to identify small molecule agonists of the estrogen receptor beta (ER-beta) signaling pathway - cell viability counter screen (AID 1259380; active means well fitted curve in the direction sought with a large enough effect in the repeat runs; an effect the other way counts as inactive or inconclusive; further: nearly all actives have a fitted effect of over 30% in size; further: potency means the concentration at half of the fitted maximal effect)
In short: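 ER-beta-UAS-bla HEK293T cells in medium with 2% charcoal-stripped FBS were preincubated 6 hr at 37C, dosed with compound in DMSO for 16 hr, then after the bla read, CellTiter-Glo was added for 30 min at room temperature; luminescence recorded.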

[5] = qHTS assay to identify small molecule antagonists of the estrogen receptor beta (ER-beta) signaling pathway - cell viability counter screen (AID 1259382; active means well fitted curve in the direction sought with a large enough effect in the repeat runs; an effect the other way counts as inactive or inconclusive; further: nearly all actives have a fitted effect of over 55% in size; further: potency means the concentration at half of the fitted maximal effect)
In short: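 ER-beta-UAS-bla HEK293T cells (2,000/well, 2% charcoal-stripped FBS) were pre-incubated 6 hr at 37C, then given compound plus 1nM final 17-beta-estradiol for 16 hr. Viability was read in the same wells by CellTiter-Glo luminescence after 30 min at room temperature.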

[6] = qHTS assay to identify small molecule agonists or antagonists of the thyroid stimulating hormone receptor (TSHR) signaling pathway - wild type cell line counter screen (AID 1259384)
In short: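 Counter screen in untransfected Hek293: compounds (15-point titration, triplicate) plus phosphodiesterase inhibitor Ro20-1724 added after 18 h plating; 30 min RT. Intracellular cAMP via competitive d2/cryptate immunoassay, 1 h incubation.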

[7] = biological target: Thyrotropin receptor (Homo sapiens) (UniProt P16473); experiment: qHTS assay to identify small molecule antagonists of the thyroid stimulating hormone receptor (TSHR) signaling pathway (AID 1259385); further: nearly all actives have a fitted effect of over 20% in size; further: potency means the concentration at half of the fitted maximal effect
In short: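 Antagonist mode: compound-treated TSHR-expressing HEK293 cells were stimulated with 1.5 ng/mL TSH (final) in presence of Ro20-1724 for 30 min at RT. HTRF cAMP detection after 1 h; each compound tested at 15 concentrations, triplicate.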

[8] = qHTS assay to identify small molecule antagonists of the sonic hedgehog signaling (Shh) pathway (AID 1259369); further: nearly all actives have a fitted effect of over 45% in size; further: potency means the concentration at half of the fitted maximal effect
In short: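 NIH/3T3-derived 3T3Gli1-Luc cells with stably integrated Gli1-Luc reporter were preincubated 4hr at 37 C, then given compounds in DMSO plus Shh conditioned medium and incubated 24hr. Firefly luciferase luminescence read after 30min reagent at room temperature.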

[9] = biological target: Estrogen receptor (Homo sapiens) (UniProt P03372); experiment: qHTS assay to identify small molecule agonists of the estrogen receptor alpha (ER-alpha) signaling pathway in the presence of an antagonist (AID 1259383); further: nearly all actives have a fitted effect of over 15% in size; further: potency means the concentration at half of the fitted maximal effect; on activation: top concentration of the series differs between compounds
In short: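 VM7Luc4E2 cells (endogenous full-length ER-alpha, 4×ERE-luciferase) were precultured 5 days in phenol red-free medium with 10% charcoal-stripped FBS, given 10.0nM ICI-182,780 (final), then treated with compounds at 15 concentrations for 22hr at 37C; luminescence read with ONE-Glo.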

[10] = biological target: Androgen receptor (Homo sapiens) (UniProt P10275); experiment: qHTS assay to identify small molecule agonists of the androgen receptor (AR) signaling pathway in the presence of an antagonist (AID 1259381); further: nearly all actives have a fitted effect of over 15% in size
In short: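 MDA-kb2 human breast carcinoma cells carrying an MMTV-luciferase reporter (AR- and GR-responsive) were treated with compounds at 15 concentrations plus 3.0uM final nilutamide for 16hr at 37C without CO2; luminescence was read after ONE-Glo addition.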

Measured: Potency

Chain of Estrogen receptor (Homo sapiens) (P03372 whole entry, looked up): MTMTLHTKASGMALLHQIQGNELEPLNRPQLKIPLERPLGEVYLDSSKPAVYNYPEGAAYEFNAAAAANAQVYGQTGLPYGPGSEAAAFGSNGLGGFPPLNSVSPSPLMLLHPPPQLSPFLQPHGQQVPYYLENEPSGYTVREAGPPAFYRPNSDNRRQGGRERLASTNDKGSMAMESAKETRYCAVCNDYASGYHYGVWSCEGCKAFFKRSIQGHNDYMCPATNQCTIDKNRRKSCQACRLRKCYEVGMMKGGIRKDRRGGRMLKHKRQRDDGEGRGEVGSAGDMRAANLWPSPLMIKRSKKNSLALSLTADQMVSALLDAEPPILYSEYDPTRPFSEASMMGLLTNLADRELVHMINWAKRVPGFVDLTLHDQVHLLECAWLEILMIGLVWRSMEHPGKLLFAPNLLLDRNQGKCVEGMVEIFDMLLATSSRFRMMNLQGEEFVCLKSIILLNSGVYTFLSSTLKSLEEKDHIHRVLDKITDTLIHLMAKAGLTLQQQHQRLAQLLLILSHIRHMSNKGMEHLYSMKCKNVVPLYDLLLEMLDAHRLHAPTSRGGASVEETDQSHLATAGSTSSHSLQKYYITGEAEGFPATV
Chain of Estrogen receptor beta (Homo sapiens) (Q92731 whole entry, looked up): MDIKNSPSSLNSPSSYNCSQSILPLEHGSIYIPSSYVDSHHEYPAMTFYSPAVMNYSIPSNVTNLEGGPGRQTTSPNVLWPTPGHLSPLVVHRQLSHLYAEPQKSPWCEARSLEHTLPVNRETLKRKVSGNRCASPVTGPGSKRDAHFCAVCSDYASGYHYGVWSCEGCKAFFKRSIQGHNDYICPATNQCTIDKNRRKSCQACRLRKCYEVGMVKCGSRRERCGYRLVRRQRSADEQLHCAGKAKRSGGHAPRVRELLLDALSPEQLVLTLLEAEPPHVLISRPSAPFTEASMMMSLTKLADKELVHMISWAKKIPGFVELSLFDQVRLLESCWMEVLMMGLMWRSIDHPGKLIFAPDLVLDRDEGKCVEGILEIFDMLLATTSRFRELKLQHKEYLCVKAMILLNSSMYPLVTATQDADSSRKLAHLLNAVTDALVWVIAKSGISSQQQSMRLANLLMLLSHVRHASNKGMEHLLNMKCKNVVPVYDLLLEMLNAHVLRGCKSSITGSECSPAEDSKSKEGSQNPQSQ
Chain of Thyrotropin receptor (Homo sapiens) (P16473 whole entry, looked up): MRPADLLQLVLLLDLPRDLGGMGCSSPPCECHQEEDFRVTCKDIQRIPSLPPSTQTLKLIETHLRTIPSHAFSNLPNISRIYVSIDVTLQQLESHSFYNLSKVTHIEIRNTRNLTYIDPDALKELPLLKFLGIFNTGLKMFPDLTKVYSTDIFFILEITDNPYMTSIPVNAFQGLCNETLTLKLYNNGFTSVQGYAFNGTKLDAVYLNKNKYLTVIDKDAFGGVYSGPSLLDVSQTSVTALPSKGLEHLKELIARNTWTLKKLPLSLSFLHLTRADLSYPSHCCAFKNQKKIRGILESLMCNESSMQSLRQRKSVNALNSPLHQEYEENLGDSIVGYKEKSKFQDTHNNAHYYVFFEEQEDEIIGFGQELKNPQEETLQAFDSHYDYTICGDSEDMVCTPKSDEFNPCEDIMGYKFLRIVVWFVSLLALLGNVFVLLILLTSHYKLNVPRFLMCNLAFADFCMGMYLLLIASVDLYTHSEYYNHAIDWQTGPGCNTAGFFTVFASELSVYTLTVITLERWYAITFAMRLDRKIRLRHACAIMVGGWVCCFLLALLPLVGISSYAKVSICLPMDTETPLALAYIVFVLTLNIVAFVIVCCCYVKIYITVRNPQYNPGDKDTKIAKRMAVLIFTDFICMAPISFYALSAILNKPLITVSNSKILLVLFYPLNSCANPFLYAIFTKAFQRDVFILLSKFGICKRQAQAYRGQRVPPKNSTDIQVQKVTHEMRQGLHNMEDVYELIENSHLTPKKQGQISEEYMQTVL
Chain of Androgen receptor (Homo sapiens) (P10275 whole entry, looked up): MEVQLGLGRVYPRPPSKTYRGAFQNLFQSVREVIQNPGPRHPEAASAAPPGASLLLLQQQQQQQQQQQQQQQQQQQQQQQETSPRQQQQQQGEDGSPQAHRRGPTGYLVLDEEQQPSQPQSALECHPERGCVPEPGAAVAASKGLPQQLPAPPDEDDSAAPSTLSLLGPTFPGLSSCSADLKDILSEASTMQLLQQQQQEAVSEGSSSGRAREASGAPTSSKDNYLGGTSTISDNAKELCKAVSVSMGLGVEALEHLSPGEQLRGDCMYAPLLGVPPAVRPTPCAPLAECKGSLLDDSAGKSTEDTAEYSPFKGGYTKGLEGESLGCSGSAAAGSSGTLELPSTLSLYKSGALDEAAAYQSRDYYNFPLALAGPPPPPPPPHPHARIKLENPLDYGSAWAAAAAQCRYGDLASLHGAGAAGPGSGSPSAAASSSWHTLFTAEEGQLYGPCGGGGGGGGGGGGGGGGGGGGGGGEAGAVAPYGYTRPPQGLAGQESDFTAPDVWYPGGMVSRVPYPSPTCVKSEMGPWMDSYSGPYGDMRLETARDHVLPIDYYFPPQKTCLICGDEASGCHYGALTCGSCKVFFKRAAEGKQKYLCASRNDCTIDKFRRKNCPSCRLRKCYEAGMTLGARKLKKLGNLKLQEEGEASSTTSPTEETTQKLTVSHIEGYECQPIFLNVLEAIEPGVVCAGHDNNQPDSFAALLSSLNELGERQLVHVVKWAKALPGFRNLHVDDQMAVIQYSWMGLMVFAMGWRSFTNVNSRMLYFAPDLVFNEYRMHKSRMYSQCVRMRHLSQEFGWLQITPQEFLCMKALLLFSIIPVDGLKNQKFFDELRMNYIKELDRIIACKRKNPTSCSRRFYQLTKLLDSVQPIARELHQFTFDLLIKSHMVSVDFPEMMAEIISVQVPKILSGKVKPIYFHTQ

C/C=C/C=C/CO
not listed: [8] | [9] | [10]
inactive: all other assays above

CCc1cc(C2=C(C(=O)O)N(c3ccccc3C(F)(F)F)S(=O)(=O)c3ccccc32)cc2c1OCO2
active: [4] 15.2 µM
inactive: [8]

C=C(C)C(=O)OCCOCC
inactive: [1] | [3] | [5] | [9] | [6] | [7]

CNCCCN1c2ccccc2CCc2ccccc21
active: [8] 5.96 µM | [5] 23.7 µM | [7] 29.8 µM
inactive: [10] | [9] | [6]

CC(C)(C)OCC1CO1 (stereo unspecified)
inactive: [1] | [2] | [3] | [4] | [5] | [6]

CC(C)C[C@H]1C(=O)N2CCC[C@H]2[C@]2(O)O[C@](NC(=O)[C@@H]3C=C4c5cccc6[nH]c(Br)c(c56)C[C@H]4N(C)C3)(C(C)C)C(=O)N12
active: [8] 5.19 µM
inactive: [4] | [5] | [6] | [7]

COc1cccc(N(C)C(=S)Oc2ccc3c(c2)CCCC3)n1
inactive: [2] | [3] | [5] | [9]

C#Cc1cccc(Nc2ncnc3cc(OCCOC)c(OCCOC)cc23)c1
active: [4] 2.66 µM
inactive: [9] | [7]

CN1CCC(=C2c3ccccc3Sc3ccccc32)CC1
active: [4] 23.7 µM | [5] 21.1 µM
inactive: [3] | [10] | [9]

CCCCNc1ccc(C(=O)OCCOCCOCCOCCOCCOCCOCCOCCOCCOC)cc1
inactive: [2] | [3] | [5] | [9] | [6] | [7]

CCNc1cc(O)ccc1C
inactive: [2] | [3] | [4] | [5] | [9] | [6]

COc1ccc(C(=O)c2ccc(OC)cc2O)c(O)c1
active: [9] 8.7 µM
not listed: [1] | [8]
inactive: all other assays above

COc1cc2nc(Cl)nc(N)c2cc1OC
inactive: [3] | [10] | [5] | [9]

Nc1ccccc1S(=O)(=O)c1ccccc1
inactive: [3] | [4] | [5] | [6] | [7]

CN1CCN(C(c2ccccc2)c2ccccc2)CC1
not listed: [1] | [8]
inactive: all other assays above

CN(C)C(=O)NC1(c2ccccc2)CCN(CC[C@@]2(c3ccc(F)c(F)c3)CN(C(=O)c3ccccc3)CCO2)CC1
inactive: [3] | [6] | [7]
active: [4] 71.4 µM

CCCCC
inactive: [2] | [3] | [4] | [5] | [6] | [7]

Nc1ccc(S(=O)(=O)Nc2ccccc2)cc1
inactive: [3] | [4] | [5] | [6] | [7]

CC1=CC[C@H](C(C)C)C=C1
inactive: [3] | [5] | [9]

CCCCC(CC)CN1C(=O)C2C3C=CC(C3)C2C1=O (stereo unspecified)
inactive: [1] | [3] | [5] | [9] | [6] | [7]

CCOC(=O)C1=C[C@]2(CC)CCCN3CCc4c(n1c1ccccc41)[C@@H]32
inactive: [3] | [5] | [9] | [6] | [7]

COc1cc2c(cc1OC)C(C(C(=O)N(CCc1ccc(OC)c(OC)c1OC)CCc1ccc(OC)c(OC)c1OC)c1ccccc1)=NCC2 (stereo unspecified)
inactive: [1] | [4] | [5] | [6] | [7]

CC[N+]1(CC)CCC(=C(c2ccccc2)c2ccccc2)C1C (stereo unspecified)
inactive: [4] | [5] | [6] | [7]

CN(C)CCN(Cc1ccc(Cl)cc1)c1ccccn1
inactive: [3] | [6] | [7]
active: [4] 33.5 µM

C[C@@H]1C[C@H]2O[C@@]3(O[C@@H]2C(C)(C)O)[C@H](O)[C@@]2(C)[C@@H]4CC[C@H]5C(C)(C)[C@@H](O[C@@H]6OC[C@@H](O)[C@H](O)[C@H]6O)CC[C@@]56C[C@@]46CC[C@]2(C)[C@@H]13
not listed: [1] | [4] | [8]
inactive: all other assays above

CCCCc1nc2cccnc2n1Cc1ccc(-c2ccccc2-c2nnn[nH]2)cc1
inactive: [1] | [3] | [9] | [6] | [7]

Clc1ccc(Cn2c(CN3CCCC3)nc3ccccc32)cc1
active: [2] 11.9 µM
inactive: [3] | [6]

CCOc1ccc(N=Nc2ccc(/C=C/c3ccc(N=Nc4ccc(OCC)cc4)cc3S(=O)(=O)O)c(S(=O)(=O)O)c2)cc1
active: [3] 21.4 µM
inactive: [4] | [6] | [7]

CC(C)Cc1ccc(C(C)C(=O)OCc2ccccn2)cc1 (stereo unspecified)
inactive: [3] | [4] | [5] | [9] | [6]

COc1ccc(C(=O)Nc2nc3ccccc3c(NCc3ccccc3)c2C#N)cc1
inactive: [2] | [3] | [5] | [9]
active: [4] 27.3 µM

C[C@H](CCC(=O)O)[C@H]1CC[C@H]2[C@@H]3CC[C@@H]4C[C@H](O)CC[C@]4(C)[C@H]3C[C@H](O)[C@]12C
active: [4] 48.7 µM
inactive: [9] | [6]

C[Si](C)(CCCN)O[Si](C)(C)CCCN
inactive: [3] | [4] | [5] | [9] | [6] | [7]

CCOC(=O)NCCOc1ccc(Oc2ccccc2)cc1
inactive: [5] | [9] | [6] | [7]
active: [3] 61.1 µM

Nc1ccc(N)c2c1C(=O)c1ccccc1C2=O
inactive: [2] | [10]
active: [3] 21.7 µM | [4] 7.7 µM

c1ccc(CNCCNCc2ccccc2)cc1
inactive: [3] | [4] | [9] | [6] | [7]
active: [2] 10.6 µM

NC(=O)C(c1ccccc1)(c1ccccc1)[C@@H]1CCN(CCc2ccc3c(c2)CCO3)C1
inactive: [3] | [5] | [9] | [6] | [7]
